Laboratory results: PubChem BioAssay (NCATS)
Records with an inconclusive call do not appear. Entries that show only a call come without a potency. Activity calls are given as the source filed them. Unless noted, calls come from the whole dose curve; as a rule, active = well fitted curve in the direction sought with a large enough effect; inconclusive = small, poorly fitted or top-dose-only effect, or another doubt; inactive = no such curve, though single readings can be large; an effect the other way counts as inactive or inconclusive.

How the values were obtained:
[1] = Primary qHTS for inhibitors of nuclear receptor binding SET domain protein 2 (NSD2) in an isogenic RCH-ACV NSD2 p.E1099K mutant (9B) (AID 1645876); conditions: RCH-ACV NSD2 E1099K (9B) viability, CellTiter-Glo, 72 h; series mostly up to 44.9 µM; note: nearly all actives have a fitted effect of over 70% in size; note: potency is the fitted concentration of half-maximal effect
[2] = Primary qHTS for inhibitors of nuclear receptor binding SET domain protein 2 (NSD2) in an RCH-ACV wild type WT cells (2C) (AID 1645877); conditions: RCH-ACV (leukaemia line) NSD2 WT (2C) viability, CellTiter-Glo, 72 h; series mostly up to 44.9 µM; note: nearly all actives have a fitted effect of over 70% in size; note: potency is the fitted concentration of half-maximal effect
[3] = molecular target: Catechol O-methyltransferase (Homo sapiens) (UniProt P21964); test: Confirmatory Screen for Target Class Profiling of Small Molecule Inhibitors of Methyltransferases (AID 1745852; calls by dose curve); conditions: MTase-Glo luminescence, SAH detection, recombinant enzyme; measured here: COMT max response; stronger effect = lower value
Sequence of Catechol O-methyltransferase (Homo sapiens) (P21964 whole entry, looked up): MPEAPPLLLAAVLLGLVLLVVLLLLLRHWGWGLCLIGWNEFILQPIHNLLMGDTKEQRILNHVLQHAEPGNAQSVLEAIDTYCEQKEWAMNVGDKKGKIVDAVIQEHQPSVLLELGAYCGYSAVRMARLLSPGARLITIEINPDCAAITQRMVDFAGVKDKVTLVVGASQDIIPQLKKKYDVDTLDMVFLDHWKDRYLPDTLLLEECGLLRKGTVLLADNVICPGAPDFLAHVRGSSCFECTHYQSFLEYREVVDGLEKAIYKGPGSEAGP

[4] = molecular target: Guanidinoacetate N-methyltransferase (Homo sapiens) (UniProt Q14353); test: as above; conditions: MTase-Glo luminescence, SAH detection, recombinant enzyme; activity change, negative = inhibition: at 57.3 µM (top of the series) unless noted; series mostly up to 57.3 µM
[5] = molecular target: Nicotinamide N-methyltransferase (Homo sapiens) (UniProt P40261); test: as above; conditions: MTase-Glo luminescence, SAH detection, recombinant enzyme; measured here: NNMT max response; stronger effect = lower value
Sequence of Nicotinamide N-methyltransferase (Homo sapiens) (P40261 whole entry, looked up): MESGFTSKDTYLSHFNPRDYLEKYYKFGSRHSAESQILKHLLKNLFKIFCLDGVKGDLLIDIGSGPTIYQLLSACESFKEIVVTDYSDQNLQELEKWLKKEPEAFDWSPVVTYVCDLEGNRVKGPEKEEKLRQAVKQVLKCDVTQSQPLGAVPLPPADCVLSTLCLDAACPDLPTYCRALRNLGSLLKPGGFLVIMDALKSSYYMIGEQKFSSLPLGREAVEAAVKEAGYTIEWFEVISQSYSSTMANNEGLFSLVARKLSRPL

[6] = molecular target: Phenylethanolamine N-methyltransferase (Homo sapiens) (UniProt P11086); test: as above; conditions: MTase-Glo luminescence, SAH detection, recombinant enzyme; measured here: PNMT max response; stronger effect = lower value
Sequence of Phenylethanolamine N-methyltransferase (Homo sapiens) (P11086 whole entry, looked up): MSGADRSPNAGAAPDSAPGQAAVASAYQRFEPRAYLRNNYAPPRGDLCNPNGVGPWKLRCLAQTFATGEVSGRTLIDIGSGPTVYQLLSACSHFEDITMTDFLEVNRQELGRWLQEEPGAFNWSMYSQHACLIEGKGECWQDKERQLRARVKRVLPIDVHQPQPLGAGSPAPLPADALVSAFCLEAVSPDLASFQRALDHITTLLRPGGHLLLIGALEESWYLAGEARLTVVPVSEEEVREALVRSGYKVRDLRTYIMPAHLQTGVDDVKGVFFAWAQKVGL

[7] = molecular target: Glutathione peroxidase 1 (Homo sapiens) (UniProt P07203); test: Primary qHTS Assay for Inhibitors of Recombinant Selenoprotein Glutathione Peroxidase 1 (GPX1) (AID 1845191); conditions: recombinant GPX1, GR-coupled NADPH fluorescence, 15 min; series mostly up to 48.8 µM; note: nearly all actives have a fitted effect of over 65% in size
Sequence of Glutathione peroxidase 1 (Homo sapiens) (P07203 whole entry, looked up): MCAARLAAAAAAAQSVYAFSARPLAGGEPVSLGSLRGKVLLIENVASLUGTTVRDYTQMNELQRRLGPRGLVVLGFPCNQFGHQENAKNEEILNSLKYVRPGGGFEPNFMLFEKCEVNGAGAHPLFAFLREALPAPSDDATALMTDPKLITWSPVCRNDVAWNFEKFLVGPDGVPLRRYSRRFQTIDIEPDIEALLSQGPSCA
How it was run: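 GPX1 10 nM, GR 100 nM, GSH 1 mM, NADPH 0.5 mM, CHP 0.5 mM (final). 30-min cpd preincubation, RT. Ex340/Em450 read t=0, t=15 min.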

[8] = NCATS anti-infectives library activity on HEK293 viability as a counter-qHTS vs the C. elegans viability qHTS (AID 1745854); conditions: HEK293 viability counter-screen; series mostly up to 41.8 µM;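 note: HEK293 cells exposed to compounds for 24 hr before the viability read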
How it was run: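 Compound titrations (final up to 41.7 uM) were incubated with HEK293 cells for 24 hr at 37C under 5% CO2. Viable cells were quantified with CellTiter-Glo after 10 min at ambient temperature.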

[9] = NCATS anti-infectives library activity on the primary C. elegans qHTS viability assay (AID 1745855; calls by dose curve; note: potency is the fitted concentration of half-maximal effect); conditions: C. elegans worm area imaging, day 7; series mostly up to 41.8 µM
How it was run: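 Titration-based screen in worms: eggs hatched overnight in M9, L1 larvae fed TOP10 capsules in S medium with compound, incubated 21 °C for 7 days; fluorescent objects gated by size and intensity at days 0, 3 and 7.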

[10] = Viability counterscreen for antagonist of constitutive androstane receptor (CAR) against the NCATS DSHEA and TCM libraries (AID 1794837); conditions: CAR reporter cell line viability counterscreen, qHTS; series mostly up to 22 µM;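 note: compound exposure lasted 24 h before viability reading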
How it was run: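 Cell viability, CellTiter-Fluor, Ex/Em 405/540 nm, 1 h at 37C. HepG2-CYP2B6-hCAR, 2,500 cells/well; cpds + CITCO 48 uM final (antagonist mode), 24 h, 37C/5% CO2.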

[11] = Viability counterscreen for agonist of constitutive androstane receptor (CAR) against the NCATS DSHEA and TCM libraries (AID 1794838); conditions: HepG2 cell viability counterscreen, CAR agonist assay, co-treated with 0.75 µM CAR antagonist; series mostly up to 40 µM
How it was run: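 Viability by CellTiter-Fluor fluorescence, 405/540 nm, after 1 h at 37C. HepG2-CYP2B6-hCAR cells were exposed 24 h to test substances in presence of 0.75 uM PK11195 (final).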

[12] = molecular target: Nuclear receptor subfamily 1 group I member 3 (Homo sapiens) (UniProt Q14994); test: Primary qHTS for agonist of constitutive androstane receptor (CAR) against the NCATS DSHEA and TCM libraries (AID 1794839); conditions: CAR agonist reporter cells, qHTS luminescence, CAR antagonist co-added at 0.75 µM; series mostly up to 22 µM;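 note: HepG2 cells expressing human CAR with a CYP2B6 reporter plus PK11195 antagonist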
Sequence of Nuclear receptor subfamily 1 group I member 3 (Homo sapiens) (Q14994 whole entry, looked up): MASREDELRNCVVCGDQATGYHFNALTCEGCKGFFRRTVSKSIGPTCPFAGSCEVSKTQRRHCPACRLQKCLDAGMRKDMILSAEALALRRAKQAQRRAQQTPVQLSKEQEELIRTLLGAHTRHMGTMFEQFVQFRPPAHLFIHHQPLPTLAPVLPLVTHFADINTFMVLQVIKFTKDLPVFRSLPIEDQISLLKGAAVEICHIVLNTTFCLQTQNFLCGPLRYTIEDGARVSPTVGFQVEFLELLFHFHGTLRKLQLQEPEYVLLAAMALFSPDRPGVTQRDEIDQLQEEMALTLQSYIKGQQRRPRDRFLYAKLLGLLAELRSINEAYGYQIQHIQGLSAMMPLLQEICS
How it was run: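 Luminescence from ONE-Glo luciferase was the agonist read-out in HepG2-CYP2B6-hCAR cells exposed 24 h to test substances. Wells also held the CAR antagonist PK11195 at 0.75 µM final. Viability was by CellTiter-Fluor fluorescence.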

[13] = HepG2 viability counterscreen (readout 2: ATP content) against the NCATS DSHEA and TCM libraries (AID 1794840); conditions: ATP content luminescence; series mostly up to 15.1 µM
How it was run: (§1)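 1,000 HepG2 cells/well, 4 h attach; compounds ~24 h, 37C/5% CO2. Readout 1: GF-AFC 25 uM final, 30 min, fluorescence 380/510 nm. Readout 2: CellTiter-Glo, 30 min RT, luminescence.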

[14] = HepG2 viability counterscreen (readout 1: protease activity) against the NCATS DSHEA and TCM libraries (AID 1794841); conditions: qHTS concentration series; series mostly up to 15.1 µM;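 note: cells exposed to compounds for about 24 h before the protease read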
How it was run: as §1

CC(=O)OC/C=C(\C)C(CC1C(C)=C(OC(C)=O)C(=O)C2C(C)(C)C(O)CCC12C)OC(C)=O (stereo not given)
Potency [1]: inactive | Potency [2]: inactive | activity [3]: -67.8% | activity change, negative = inhibition [4]: -2.29% [at 29.8 µM] | activity [5]: -5.45% | activity [6]: -0.876% | Potency [7]: inactive

O=C(N/N=C/c1ccc(O)c(O)c1)c1cc2ccccc2cc1O
Potency [1]: 6.82 µM (active) | Potency [2]: 5.41 µM (active) | Potency [8]: inactive | Potency [9]: 20.5 µM (active) | Potency [7]: inactive

O=C(O)c1ccc(CN2CCC(CN[C@@H]3C[C@H]3c3ccccc3)CC2)cc1
Potency [1]: inactive | Potency [2]: inactive | activity [3]: 4.43% | activity change, negative = inhibition [4]: -0.127% | activity [5]: -0.425% | activity [6]: 5.38% | Potency [7]: inactive

C=C[C@H]1[C@H](O[C@@H]2O[C@H](CO)[C@@H](O)[C@H](O)[C@H]2O)OC=C(C(=O)OC)[C@H]1C/C=C(/C=O)[C@@H]1C(C(=O)OC)=CO[C@@H](O[C@@H]2O[C@H](CO)[C@@H](O)[C@H](O)[C@H]2O)[C@@H]1C=C
Potency [1]: inactive | Potency [2]: inactive | activity [3]: -65.2% | activity change, negative = inhibition [4]: 0% [at 19.1 µM] | activity [5]: 0% | activity [6]: 4.52% | Potency [7]: inactive

O=C(/C=C/c1ccccc1)OC[C@]12O[C@H]1[C@@H](O)[C@@H]1C=CO[C@@H](O[C@@H]3O[C@H](CO)[C@@H](O)[C@H](O)[C@H]3O)[C@@H]12
Potency [1]: inactive | Potency [2]: inactive | activity [3]: -55.2% | activity change, negative = inhibition [4]: -7.11% [at 29.8 µM] | activity [5]: -5.73% | activity [6]: -4.62% | Potency [7]: inactive

Cc1cc(N(C)C)ccc1-c1nc2ccc(-c3nc4ccc(N5CCN(C)CC5)cc4[nH]3)cc2[nH]1
Potency [1]: 0.578 µM (active) | Potency [2]: 0.258 µM (active) | activity [3]: -4.96% | activity change, negative = inhibition [4]: 0% | activity [5]: -5.28% | activity [6]: -3.42% | Potency [7]: inactive

CC(C)=CCC[C@](C)(O)[C@H]1CC[C@]2(C)[C@@H]1[C@H](O)CC1[C@@]3(C)CC[C@H](O)C(C)(C)[C@@H]3[C@@H](O[C@@H]3O[C@H](CO)[C@@H](O)[C@H](O)[C@H]3O[C@@H]3O[C@H](CO)[C@@H](O)[C@H](O)[C@H]3O)C[C@]12C (stereo not given in full)
Potency [1]: inactive | Potency [2]: inactive | outcome [10]: inactive | outcome [11]: inactive | outcome [12]: inactive | outcome [13]: inactive | outcome [14]: inactive | Potency [7]: inactive

COc1cc(O)cc(C)c1C(=O)OC1C(CO)OC(OC2C(O)C(O)C(O)C(O)C2O)C(O)C1O (stereo not given)
Potency [1]: inactive | Potency [2]: inactive | Potency [7]: inactive

OC[C@H]1O[C@@H](OC(CCCCc2ccc(O)cc2)CCc2ccc(O)cc2)[C@H](O)[C@@H](O)[C@@H]1O (stereo not given in full)
Potency [1]: inactive | Potency [2]: inactive | Potency [7]: inactive

COc1cc(C)c(C(=O)O[C@H]2[C@@H](OC(C)=O)[C@H](n3ccc(=O)[nH]c3=O)O[C@@H]2CO)c(OC)c1
Potency [1]: inactive | Potency [2]: inactive | Potency [7]: inactive

COCCOc1cnc2ccn([C@H](C)c3nnc4c(F)cc(-c5cnn(C)c5)cn34)c(=O)c2c1
Potency [1]: inactive | Potency [2]: inactive | Potency [7]: inactive

COC(=O)c1ccc(OC(CO)C(O)c2ccc(O)c(OC)c2)c(OC)c1 (stereo not given)
Potency [1]: inactive | Potency [2]: inactive | Potency [7]: inactive

O=C(O)c1cc2cccc([N+](=O)[O-])c2[nH]1
Potency [1]: inactive | Potency [2]: inactive | Potency [7]: inactive

C[C@@H]1O[C@@H](O[C@H]2[C@H](OC(=O)[C@]34CCC(C)(C)C[C@H]3C3=CCC5[C@@]6(C)CC[C@H](O[C@@H]7O[C@H](C(=O)O)[C@@H](O)[C@H](O)[C@H]7O[C@@H]7O[C@H](CO)[C@H](O)[C@H](O)[C@H]7O)[C@@](C)(C=O)C6CC[C@@]5(C)[C@]3(C)C[C@H]4O)O[C@H](C)[C@H](O[C@@H]3O[C@H](C)[C@H](O)[C@H](O)[C@H]3O)[C@@H]2O)[C@H](O)[C@H](O)[C@H]1O[C@@H]1OC[C@@H](O)[C@H](O[C@@H]2O[C@H](CO)[C@@H](O)[C@H](O)[C@H]2O)[C@H]1O (stereo not given in full)
activity change, negative = viability loss [1]: -94% [at 4.96 µM] (inactive) | activity change, negative = cell killing [2]: -94% [at 4.96 µM] (inactive) | activity, negative = inhibition [7]: 1.71% [at 9.52 µM] (inactive)

CC1CC2OC3(OC2C(C)(C)O)C1C1(C)CCC24CC25CCC(O[C@@H]2OC[C@@H](O)[C@H](O)[C@H]2O)C(C)(C)C5CC=C4C1(C)C3O (stereo not given in full)
Potency [1]: inactive | Potency [2]: inactive | Potency [7]: inactive

C=CC1C(OC2OC(CO)C(O)C(O)C2O)OC=C2C(=O)N3C(C(=O)O)Cc4c([nH]c5ccccc45)C3CC21 (stereo not given)
Potency [1]: inactive | Potency [2]: inactive | Potency [7]: inactive

CC/C=C\C/C=C\C/C=C\CCCCCCCC(=O)OCC(O)COC1OC(CO)C(O)C(O)C1O (stereo not given)
Potency [1]: inactive | Potency [2]: inactive | Potency [7]: inactive

CC1(C=O)CC[C@]2(C(=O)O[C@@H]3O[C@H](CO)[C@@H](O)[C@H](O)[C@H]3O)CC[C@]3(C)C(=CCC4[C@@]5(C)C[C@H](O)[C@H](O[C@@H]6OC[C@@H](O)[C@H](O)[C@H]6O)[C@@](C)(CO)C5CC[C@]43C)C2C1 (stereo not given in full)
outcome [1]: inactive [at 9.23 µM] | activity change, negative = cell killing [2]: -3.33% [at 9.23 µM] (inactive) | Potency [7]: inactive

O=S(=O)(c1ccc(S(=O)(=O)n2cnc3ccccc32)cc1)N1CCCCCC1
Potency [1]: inactive | Potency [2]: inactive | Potency [7]: inactive

CC(=O)c1cc2c(cc1O)OC(C)(C)C=C2
Potency [1]: inactive | Potency [2]: inactive | Potency [7]: inactive

CC1CC(C(O)C(C)(C)O)OC2CC3(C)C4(C)CCC5C(C)(C)C(=O)CCC5(C)C4CCC3(O)C12O (stereo not given)
Potency [1]: inactive | Potency [2]: inactive | Potency [7]: inactive
